# Results filed as inconclusive are left out. A call without a number means that no potency is given here. Active and inactive are the calls of the source. Calls follow the shape of the full dose curve. Square brackets hold non-standard residues; d marks the D form. Peptide text beside a SMILES is read from it. * marks the point of attachment. Nle = CCCC[C@H](N)C(=O)O; Cbz = O=C(OCc1ccccc1)*; CH2Cl = ClC*
# Legend:
# [1] = Confirmatory qHTS for VERO E6 Cytotoxicity Assay: Counterscreen for SARS-CoV-2 CPE Assay (AID 1508605); also: nearly all actives have a fitted effect of over 60% in size; also: potency is read from the fitted curve at half-maximal effect
# [2] = Confirmatory qHTS for activators (rescue) of SARS-CoV-2 Cytopathic Effect (CPE) (AID 1508606); also: nearly all actives have a fitted effect of over 70% in size; also: potency is read from the fitted curve at half-maximal effect
# [3] = Confirmatory qHTS to identify inhibitors of SARS-CoV-2 cell entry (AID 1645844); also: potency is read from the fitted curve at half-maximal effect; nearly all actives have a fitted effect of over 45% in size
# Procedure, shortened: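 Luminescence entry read-out after 48 h: spike-pseudotyped MLV particles (Wuhan-Hu-1, 19-aa C-terminal truncation) added to compound-pretreated (1 h) HEK293-ACE2 cells; Data were normalised to bald PP and spike PP wells.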
# [4] = Primary qHTS to identify inhibitors of SARS-CoV-2 cell entry (AID 1645846); settings: SARS-CoV-2 pseudovirus cell entry assay, luminescence; activity change, negative = inhibition: at 57.1 µM (top of the series) unless noted; also: nearly all actives have a fitted effect of over 45% in size
# Procedure, shortened: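 HEK293 cells stably expressing human ACE2, pre-treated 1 h with compound, then infected with MLV particles pseudotyped with Wuhan-Hu-1 spike (C-terminal 19-aa truncation). Luciferase luminescence after 48 h at 37 °C, normalised to spike PP and bald PP.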
# [5] = VSVG counterscreen qHTS to identify inhibitors of SARS-CoV-2 cell entry (AID 1645847); also: potency is read from the fitted curve at half-maximal effect; nearly all actives have a fitted effect of over 65% in size
# Procedure, shortened: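 HEK293-ACE2 cells (Expi293F, human ACE2) pretreated 1 h with compound, then infected with MLV-based VSV-G pseudotyped particles for 48 h at 37 C; luciferase luminescence normalized to VSV-G PP and bald PP wells.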
# [6] = Cytotoxicity counterscreen for inhibitors of SARS-CoV-2 cell entry (AID 1645845); settings: outcome: dose series up to 57.1 µM unless noted; also: nearly all actives have a fitted effect of over 50% in size; also: potency is read from the fitted curve at half-maximal effect
# Procedure, shortened: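 ATP-content luminescence (ATPLite 1step, 15 min RT) read after 48 h compound exposure of Expi293F cells stably expressing human ACE2; normalized to cells-only wells and media-only wells.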
structure (smiles),measurement,setting,value
Cc1cccc(/C=N/Nc2cc(N3CCOCC3)nc(OCCc3ccccn3)n2)c1,"activity change, negative = cytotoxic",[1],-20.4% [at 1.7 µM] (inactive)
same,Potency,[2],0.0142 µM (active)
same,Potency,[3],0.0764 µM (active)
same,"activity change, negative = inhibition",[4],-96.7%
same,Potency,[5],7.64 µM (active)
CCC(C)C(=O)OC1C(C)C2(O)C(C=C(CO)CC3(O)C(=O)C(C)=CC32)C2C(C)(C)C12OC(=O)C(C)C (stereo not given),Potency,[1],inactive
same,Potency,[2],inactive
C=CC(C)(C)c1[nH]c2ccccc2c1C1=C(O)C(=O)C(c2c[nH]c3c(CC=C(C)C)cccc23)=C(O)C1=O,Potency,[1],3.98 µM (active)
same,Potency,[2],inactive
CC[C@H](NC(=O)[C@H](CS(=O)(=O)CC1CC1)N[C@@H](c1ccc(F)cc1)C(F)(F)F)C(=O)C(=O)NC1CC1,Potency,[1],inactive
same,Potency,[2],0.112 µM (active)
same,Potency,[3],1.08 µM (active)
same,Potency,[6],inactive
same,Potency,[5],10.8 µM (active)
O=C1c2ccccc2-c2nc3nnnn3nc21 (tested in a mixture with another compound),Potency,[1],1.12 µM (active)
same,Potency,[2],inactive
CCN(CC)CC1CCN(c2ncc3ncnc(Nc4ccc(F)c(Cl)c4)c3n2)CC1,Potency,[1],11.2 µM (active)
same,Potency,[2],inactive
COc1ccccc1N1CCN(CC[C@@](C)(C(=O)C2CCCCC2)c2ccccc2)CC1,Potency,[1],inactive
same,Potency,[2],10 µM (active)
CC#C[C@@H](CC(=O)O)c1ccc(OCc2cccc(-c3ccc(C(F)(F)F)cc3)c2)cc1,Potency,[1],inactive
same,Potency,[2],11.2 µM (active)
same,Potency,[6],inactive
Cc1nnc(-c2ccc(-c3ccc(C(=O)Nc4ccc(O)c(N5CCN(C)CC5)c4)cc3)c(C)c2)o1,Potency,[1],inactive
same,Potency,[2],8.91 µM (active)
CONC(=O)Nc1ccc(-c2sc3c(c2CN(C)Cc2ccccc2)c(=O)n(-c2ccccc2)c(=O)n3Cc2c(F)cccc2F)cc1,Potency,[1],inactive
same,Potency,[2],inactive
CN(C)CCN(Cc1ccc(-c2ccc(CNCCc3ccccc3)cc2)cc1)C(=O)CCC1CCCC1,Potency,[1],3.98 µM (active)
same,Potency,[2],inactive
CC(C)C[C@H](NC(=O)CNC(=O)OCc1ccccc1)C(=O)N[C@@H](Cc1ccccc1)C(=O)CCl (Cbz-Gly-Leu-Phe-CH2Cl),Potency,[1],inactive
same,Potency,[2],1 µM (active)
CC1=CC2OC3CC(O)[C@@](C)(C34CO4)[C@@]2(C)C(O)C1=O (stereo not given in full),Potency,[1],3.55 µM (active)
same,Potency,[2],inactive
COc1cc2nc(N3CCCCC3)nc(NC3CCN(C)CC3)c2cc1OC,Potency,[1],10 µM (active)
same,Potency,[2],3.55 µM (active)
Nc1ncnc2c1c(-c1ccc(Oc3ccccc3)cc1)nn2[C@@H]1CCCNC1,Potency,[1],8.91 µM (active)
same,Potency,[2],inactive
CCCC[C@@H](C=O)NC(=O)[C@H](CC(C)C)NC(=O)OCc1ccccc1,Potency,[1],inactive
same,Potency,[2],0.355 µM (active)
same,Potency,[3],1.08 µM (active)
same,Potency,[6],inactive
CC1CCN(C(c2ccc(F)cc2)c2ccc(C(C)C(=O)O)cc2-c2ccc(C(F)(F)F)cc2)CC1 (stereo not given),Potency,[1],11.2 µM (active)
same,Potency,[2],inactive
CN(C)CCN(Cc1ccccc1)C(=O)c1cc(-c2ccc(F)cc2)n2nc(C(C)(C)C)cc2n1,Potency,[1],inactive
same,Potency,[2],inactive
Cc1cnc(NC(=O)c2cc(S(=O)(=O)N(C)C)ccc2N2CCCC2)s1,Potency,[1],inactive
same,Potency,[2],2.82 µM (active)
CC/C(=C(/CC)c1ccc(O)c(CN(CC)CC)c1)c1ccc(O)c(CN(CC)CC)c1,Potency,[1],inactive
same,Potency,[2],8.91 µM (active)
COc1cc(NC(=O)Nc2cccc(CNC(=O)O[C@H]3CCOC3)c2)ccc1-c1cnco1,Potency,[1],inactive
same,Potency,[2],inactive
CCCN1CCN(c2ccc(C(=O)NC3(C(=O)NCC#N)CCCCC3)cc2)CC1,Potency,[1],inactive
same,Potency,[2],1 µM (active)
same,Potency,[6],inactive
Fc1ccc2c(CCNCc3cccc(OCC(F)(F)C(F)F)c3)c[nH]c2c1,Potency,[1],inactive
same,Potency,[2],10 µM (active)
C/C1=C\CCC2=CC(OC2=O)C(C)(C)/C=C/C1=O (stereo not given),Potency,[1],inactive
same,Potency,[2],10 µM (active)
CN1CCN(c2ccc(C(=O)Nc3n[nH]c4ccc(Cc5cc(F)cc(F)c5)cc34)c(NC3CCOCC3)c2)CC1,Potency,[1],3.55 µM (active)
same,Potency,[2],inactive
same,Potency,[6],31.6 µM (active)
CN(C)c1nc(NC2CCC(NCCc3ccc(Br)cc3OC(F)(F)F)CC2)nc2ccccc12 (stereo not given),Potency,[1],3.98 µM (active)
same,Potency,[2],inactive
CCCC[C@@H](C=O)NC(=O)[C@H](CC(C)C)NC(=O)[C@H](CC(C)C)NC(C)=O (Ac-Leu-Leu-[Nle]-aldehyde),Potency,[1],inactive
same,Potency,[2],2 µM (active)
COc1ccc(NS(=O)(=O)c2sc3ccc(Cl)cc3c2C)cc1N1CCNCC1,Potency,[1],inactive
same,Potency,[2],10 µM (active)
CC1OC2OC3C(OCC(O)C3O)OC(=O)C34CCC(C)(C)CC3C3=CCC5C6(C)CC(O)C(OC7OC(CO)C(O)C(O)C7OC7OCC(OC(=O)CC(C)(O)CC(=O)OC1C(OC1OCC(O)C(O)C1O)C2O)C(O)C7O)C(C)(CO)C6CCC5(C)C3(C)CC4O (stereo not given),Potency,[1],1.56 µM (active)
same,Potency,[2],inactive
Cc1ccc(NCCN(C)CCNc2ccnc3cc(Cl)ccc23)c2c(=O)c3ccccc3sc12,Potency,[1],inactive
same,Potency,[2],inactive
Cc1ncc(NC(=O)c2ccc(CN3CCN(C)CC3)c(C(F)(F)F)c2)cc1Nc1nccc(-c2cccnc2)n1,Potency,[1],inactive
same,Potency,[2],10 µM (active)
same,Potency,[6],inactive
CC1(C)CC[C@]23CO[C@@]4(CCC5[C@@]6(C)CC[C@H](O[C@@H]7OC[C@H](O[C@@H]8O[C@H](CO)[C@@H](O)[C@H](O)[C@H]8O[C@@H]8OC[C@@H](O)[C@H](O)[C@H]8O)[C@H](O)[C@H]7O[C@@H]7O[C@H](CO)[C@@H](O)[C@H](O)[C@H]7O)[C@@](C)(CO)C6CC[C@@]5(C)[C@]4(C)C[C@H]2O)[C@@H]3C1 (stereo not given in full),Potency,[1],3.03 µM (active)
same,Potency,[2],inactive
CCC[C@@H](NC(=O)N1C(=O)C(CC)(CC)[C@@H]1Oc1ccc(C(=O)N2CCN(C)CC2)cc1)c1ccc2c(c1)OCO2,Potency,[1],inactive
same,Potency,[2],11.2 µM (active)
CCOc1ccc(-c2nc(-c3cccc4c3CCC4NCCO)no2)cc1OCC (stereo not given),Potency,[1],inactive
same,Potency,[2],11.2 µM (active)

# Reference: PubChem BioAssay (NCATS)
